Laboratory results published in PubChem BioAssay AID493248 (Broad Institute, 2011).
The whole screen tested about 2,300 compounds, of which about 1,400 (61%) were called active. Inconclusive results (about 7%) are left out. The rule behind the calls is not given here. So high a share suggests a set chosen from earlier hits. Only a sample is shown. Entries with a potency or affinity are not part of this list.

Target: FAD-linked sulfhydryl oxidase ALR (Homo sapiens) (UniProt P55789)
Test: ALR-catalysed DTT oxidation blockers – biochemical, H2O2 detection, luminescence, cherry-pick, dose response (AID 493248)
Conditions: purified ALR, H2O2 HRP-luminol luminescence; at 10 µM (top of the series)

Sequence of FAD-linked sulfhydryl oxidase ALR (Homo sapiens) (P55789 whole entry, looked up): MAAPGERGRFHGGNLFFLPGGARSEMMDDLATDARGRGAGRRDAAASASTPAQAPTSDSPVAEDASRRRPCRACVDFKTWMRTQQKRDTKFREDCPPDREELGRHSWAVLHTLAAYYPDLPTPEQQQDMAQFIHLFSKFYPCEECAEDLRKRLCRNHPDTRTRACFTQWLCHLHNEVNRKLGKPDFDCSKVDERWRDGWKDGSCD

| Compound | activity change, negative = inhibition |
| --- | --- |
| Cc1cc(C(=O)CN2C(=O)CCC2=O)c(C)n1Cc1ccccc1 | -73.3% |
| CS(=O)(=O)N(CC(=O)NCc1ccccn1)Cc1ccc(Cl)cc1 | 128% |
| N#CCC(=O)Nc1ccc(C(=O)NCCc2c[nH]c3ccccc23)cc1 | -21.6% |
| COC(=O)[C@@H](N)Cc1ccc(O)c(O)c1 | -110% |
| Cc1cccn2cc(CNc3ccccc3)nc12 | -7.4% |
| CC(=O)Nc1cccc(NC(=O)c2cccc(-c3ccc(O)cc3)c2)c1 | 64.6% |
| Cc1cc(C)n2nc(C(=O)N/N=C/c3ccc(O)cc3)nc2n1 | -107% |
| S=c1[nH]nc(C2CCCCC2)n1/N=C/c1cccs1 | -12.9% |
| Nc1nnnn1/N=C/c1ccc(O)cc1 | -84.1% |
| COc1cc(/C=N/N2C(=O)C3C4C=CC(CC4)C3C2=O)ccc1O (stereo unspecified) | -104% |
| CC(=O)c1cc(CC=C(C)C)c(O)cc1O | 11.5% |
| O=C(Nc1nnc(-c2ccco2)o1)c1cccc(Cl)c1 | -18.4% |
| Cc1cccc(C(=O)Nc2onc(C)c2C#N)c1 | -51.1% |
| Cc1[nH]nc(-c2ccc(O)cc2O)c1-c1nc2ccccc2s1 | 368% |
| CC(C)c1ccc(NC2CCCN(C(=O)CCN3CCCC3=O)C2)cc1 (stereo unspecified) | -61% |
| COc1ccc(NC2CCCN(C(=O)Cn3ccc(C)n3)C2)cc1OC (stereo unspecified) | 108% |
| O=C(CCc1ccncc1)N1CCCC(Nc2ccc(F)c(F)c2)C1 (stereo unspecified) | -11.3% |
| CC(C)N1C(=O)C2C(c3ccccc3O)NC(C)(C(=O)O)C2C1=O (stereo unspecified) | 4.76% |
| CCc1c(C(=O)NCc2cnn(C)c2)csc1C | -7.16% |
| Cc1cccc(CSc2nn3c(=O)c(C)nnc3s2)c1 | -99.2% |
| Cc1ccc(CNC(=O)C(NS(=O)(=O)c2ccc3nc(C)sc3c2)C(C)C)cc1 (stereo unspecified) | 40.5% |
| Cc1nc2ccc(S(=O)(=O)NC(C(=O)Nc3nccs3)C(C)C)cc2s1 (stereo unspecified) | -35.5% |
| COc1ccc(NC(=O)CNS(=O)(=O)c2ccc3nc(C)sc3c2)c(OC)c1 | -62.8% |
| C/C(=N\NS(=O)(=O)c1ccc(Cl)cc1)c1ccc(O)cc1 | -79.4% |
| Cc1cc(NC(=O)Nc2cccc(C)c2C)no1 | -49% |

| Compound | activity change, negative = inhibition |
| --- | --- |
| O=C(Nc1ccccc1N1CCCC1)c1cccnc1 | -34.6% |
| CC(=O)Nc1cccc(N=NN2CCCCC2)c1 | 26.8% |
| CC(=O)Nc1ccc(S(=O)(=O)NNC(=O)c2cccc(Cl)c2)cc1 | -37.6% |
| Cc1cc(NC(=O)c2ccoc2C)ccc1Br | -11.3% |
| CCc1nnc(NS(=O)(=O)c2ccc(NC(=O)OC)cc2)s1 | -99.5% |
| COc1ccc(S(=O)(=O)Nc2nc3ccccc3nc2Nc2cccc(C(=O)O)c2)cc1 | -80.5% |
| Cc1nc2ccc(Br)cn2c1NC(C)(C)C | 15.9% |
| O=C1CSC(c2ccccc2)N1c1ccc([N+](=O)[O-])cc1 (stereo unspecified) | -50.9% |
| COc1ccc(C2SCC(=O)N2Cc2ccccc2)cc1 (stereo unspecified) | -33.1% |
| Cc1noc(NS(=O)(=O)c2ccc(NC(=O)CCN3C(=O)c4ccccc4C3=O)cc2)c1C | -21.6% |
| O=C(O)CCCC(=O)N1CCN(c2nc(-c3ccccc3)c3ccccc3n2)CC1 | -0.988% |
| COc1ccc(N=C2C(=O)Nc3ccccc32)cc1 | -24.8% |
| Cc1ccc(N(C(=O)c2cccs2)C2C=CS(=O)(=O)C2)cc1 (stereo unspecified) | -56.3% |
| COc1ccc(Nc2nccc(-c3cccc(N)c3)n2)cc1 | -11.7% |
| CC1CCC2(CC1)NC(=S)N(c1ccccc1)N2 (stereo unspecified) | -28.1% |
| COC(=O)c1sccc1NC(=O)c1cc(C)on1 | -8.04% |
| Cn1c(CNc2ccc(O)cc2)nc2ccccc21 | -101% |
| COc1ccc(N2CCN(c3ncccn3)CC2)cc1 | -8.28% |
| Cc1nn(C)c(Nc2ccc(Br)cc2)c1Br | -46.2% |
| Cc1ccccc1NC(=O)CNc1ccccc1N1CCCCC1 | -89.6% |
| COc1ccc(S(=O)(=O)N2CCC(C(=O)Nc3ccccc3N3CCCC3)CC2)cc1OC | -28.9% |
| COC(=O)c1c(NC(=O)CN2CCN(Cc3ccc4c(c3)OCO4)CC2)sc(C)c1C | -8.94% |
| O=C(Nc1ccccc1N1CCCC1)c1cccc(F)c1 | -3.33% |
| c1ccc2c(c1)CSc1ccccc1N2 | -6.27% |
| CC1CN(C(=O)Nc2ccc3snnc3c2)c2ccccc21 (stereo unspecified) | -13.6% |

| Compound | activity change, negative = inhibition |
| --- | --- |
| CCCCCC(=O)N/N=C/c1ccc(N(C)C)cc1 | -20.3% |
| CN(C)c1ccc(/C=N/NC(=O)c2sccc2-n2cccc2)cc1 | -99% |
| CN(C)c1ccc(C=Nc2cnn(C)c2C(N)=O)cc1 | -35.9% |
| O=C(CNC(=O)c1ccccc1Br)N/N=C/c1ccc(O)cc1 | -106% |
| CCn1c(NC(=O)c2ccc(C)cc2)c2ccccc2nc1=O | -48.8% |
| O=Cc1c(Sc2ccccc2)nc2ccccn2c1=O | -18.4% |
| O=C1Oc2ccccc2C(=O)/C1=C\N1CCN(c2ccccc2)CC1 | -15.7% |
| COc1ccc(OC)c(S(=O)(=O)Nc2cccc3c(O)cccc23)c1 | 31.7% |
| Cc1ccc(S(=O)(=O)Nc2c(O)ccc3ccccc23)cc1 | 13.8% |
| COc1ccc(C=O)cc1CSc1ccccn1 | -11.6% |
| COc1c(OC)c(O)c2c(=O)cc(-c3c(O)cccc3O)oc2c1OC | 162% |
| Cc1nc(-c2ccc([N+](=O)[O-])cc2)c(-c2ccccc2)o1 | 29.9% |
| O=C(CC1C(=O)Nc2ccccc2N1CC(=O)N1CCCC1)Nc1ccc(Br)cc1 (stereo unspecified) | -30% |
| CCN(CC)c1ccc2oc(=O)c(C)nc2c1 | 88.3% |
| O=C(CCNc1cccc(Cl)c1)c1ccco1 | -4.82% |
| O=C(c1cc(C(=O)c2ccco2)cc(C(=O)c2ccco2)c1)c1ccco1 | -7.08% |
| COc1cc(NCCC(=O)c2cccs2)c(OC)cc1Cl | -89.7% |
| NC(=O)NC1CCCc2c1[nH]c1ccc(Cl)cc21 (stereo unspecified) | -12.4% |
| c1ccc2c3c([nH]c2c1)-c1[nH]ncc1CC3 | -82.4% |
| COc1ccc(-c2csc(NC(=O)[C@H](C)N3C(=O)C4CC=CCC4C3=O)n2)cc1OC (stereo partly specified) | -58.5% |
| COc1cc(/C=C2\SC(=Nc3ccccc3OC)NC2=O)ccc1O | -53.3% |
| O=C(c1cccc(Cl)c1)C1CCCN(Cc2ccc(N3CCNC3=O)cc2)C1 (stereo unspecified) | -1.51% |
| CCC(=O)N1CCN=C1SCc1cccc(F)c1 | -25.9% |
| O=C(CN1C(=O)CSC1=O)N1CCCC(Nc2ccc(F)cc2)C1 (stereo unspecified) | -78.4% |
| Cc1nc(N2CCN(C)CC2)c2cc(-c3ccccc3)sc2n1 | -4.2% |

| Compound | activity change, negative = inhibition |
| --- | --- |
| COc1cc(C(=O)O)c2c(c1C)OC(=O)c1c(C)cc(O)c(C=O)c1O2 | -39.1% |
| CNC(=O)c1csc(-c2ccc(C)cc2)n1 | 146% |
| Cc1cccc(NCc2ccc(N(C)C)cc2)n1 | -5.45% |
| CCNc1nc(NCC)nc(N(C)N)n1 | -22.3% |
| CC(C)n1c(NCc2cccs2)nc2ccccc21 | -4.15% |
| COc1ccc(O)c(CNc2ccccc2F)c1 | -6.08% |
| CC(=O)Nc1ccc(NCc2ccc(C)s2)cc1 | -11.5% |
| CC(=O)Nc1ccc(-c2csc(NNC(=O)c3ccccc3)n2)cc1 | 7.25% |
| O=C(CN1C(=O)S/C(=C\C=C\c2ccccc2)C1=O)Nc1ccccc1C(=O)O | -58% |
| COc1cc(C(=O)N/N=C/c2cccc(Oc3ccccc3)c2)ccc1O | -2.05% |
| Cc1[nH]n(C(N)=S)c(=O)c1N=Nc1cccc([N+](=O)[O-])c1C | -50.5% |
| CCN(CC)S(=O)(=O)c1ccc(C(=O)Nc2nnc(CSC)o2)cc1 | -25.7% |
| Cc1cc(C(=O)Nc2nc3c(s2)CCCC3)no1 | -50.2% |
| Cc1cc(C(=O)Nc2sc3c(c2C#N)CCCC3)no1 | -53.9% |
| O=C(NCc1n[nH]c(=S)n1-c1ccc(Cl)c(Cl)c1)c1ccc(S(=O)(=O)N2CCCCC2)cc1 | 15% |
| COc1ccc(C(=O)c2ccc(N(C)C)cc2)c(OC)c1 | -4.89% |
| CC(C)C(=O)n1nc(-c2cccnc2)nc1NCc1cccs1 | -25.7% |
| C(=C\c1nc2ccccc2[nH]1)/c1ccccc1 | -1.44% |
| O=c1[nH]ccc2c(O)cccc12 | -103% |
| CC(C)Cc1nc2ccc(N)cc2[nH]1 | -1.73% |
| Nc1ccc2nc[nH]c2c1 | -12.8% |
| Nc1ccc(-c2nc3ccc([N+](=O)[O-])cc3[nH]2)cc1 | 31% |
| COc1ccc(N=C2C(=O)N3CCCc4cccc2c43)cc1 | -15.6% |
| Cc1ccc(S(=O)(=O)N2CCCC(C(=O)O)C2)s1 (stereo unspecified) | 5.85% |
| O=C(NCc1ccccc1Cl)C1CCCN(S(=O)(=O)c2cnc[nH]2)C1 (stereo unspecified) | 20% |

| Compound | activity change, negative = inhibition |
| --- | --- |
| O=C(NCCc1ccccc1)C1CCCN(S(=O)(=O)c2cnc[nH]2)C1 (stereo unspecified) | 6.71% |
| COc1cc(NC(=O)C2CCCN(S(=O)(=O)c3cnc[nH]3)C2)cc(OC)c1 (stereo unspecified) | -31% |
| N#Cc1c2n(c3c(=O)n(Cc4ccccc4)cnc13)CCCC2 | 18% |
| N#Cc1c(N)c(C(=O)c2ccccc2)n2c1CCC2 | -45.9% |
| COc1ccc(C(=O)NCCNc2nc3ccc(C)cc3cc2C#N)cc1OC | 3.56% |
| CN(C)c1ccc(/C=N/Nc2cccc(C(=O)O)c2)cc1 | -23.9% |
| O=C(/C(=N/N=C/c1ccc(O)c(O)c1O)c1ccccc1)c1ccccc1 | -31.1% |
| CC1CCN(CC(=O)N2c3ccccc3CCc3ccccc32)CC1 | 2.93% |
| CCC(C)(C)n1nnnc1CN1CCc2ccccc21 | 23.2% |
| COc1ccc(NC(=O)CC2Nc3cccc4cccc(c34)NC2=O)cc1 (stereo unspecified) | -74.6% |
| CN(C)c1ccc(NC(=O)CC2NCCNC2=O)cc1 (stereo unspecified) | -99.5% |
| CC(C)Cn1c(N)c(C=O)c(=O)n(C)c1=O | -3.74% |
| CN(Cc1ccco1)C(=O)C(Cc1ccccc1)NS(=O)(=O)c1ccc2c(c1)CCC(=O)N2 (stereo unspecified) | -12% |
| N=C1/C(=C\c2ccc(Br)o2)C(=O)N=C2SC(CC(=O)N3CCCCC3)=NN12 | -18.4% |
| CSc1ccc(/C=C2\C(=N)N3N=C(CC(=O)N4CCCCC4)SC3=NC2=O)cc1 | -54.4% |
| CCc1ccc(CCC(=O)Nc2ccc(Cl)cc2)o1 | -22.5% |
| Cn1c(-c2sccc2OCc2ccccc2)n[nH]c1=S | -40.7% |
| CC(C)C(=O)NN(C(=O)C(C)C)c1nc2ccccc2s1 | -76% |
| Cc1nc(-c2ccccc2)sc1-c1n[nH]c(=S)n1C | -47.5% |
| COc1cc(CNc2cc(C)ccc2C)cc(OC)c1OC | -55.5% |
| Cc1ccc2cc3cc(C(=O)NCCCN4CCCC4=O)oc3nc2c1 | -55.2% |
